Compound activity from PubChem.
Mtb MenB inh = blocks the Mycobacterium tuberculosis MenB enzyme. P9WNP5. MenB enzyme assay, absorbance read-out. inhibition, % (no concentration beside the values). actives 0.43% (n = 100,000); in the data active = inhibition above about 21%, passing the limit was not always enough
MbtI inh = MbtI salicylate synthase inhibition; P9WFX0; purified MbtI enzyme, fluorescence intensity read-out; inhibition, % (test concentration not listed); actives 0.89% (n = 100,000); in the data active = inhibition mostly above about 56%, no sharp cut-off; inactive = mostly below about 77%
Target sequence (P9WFX0 whole entry, looked up): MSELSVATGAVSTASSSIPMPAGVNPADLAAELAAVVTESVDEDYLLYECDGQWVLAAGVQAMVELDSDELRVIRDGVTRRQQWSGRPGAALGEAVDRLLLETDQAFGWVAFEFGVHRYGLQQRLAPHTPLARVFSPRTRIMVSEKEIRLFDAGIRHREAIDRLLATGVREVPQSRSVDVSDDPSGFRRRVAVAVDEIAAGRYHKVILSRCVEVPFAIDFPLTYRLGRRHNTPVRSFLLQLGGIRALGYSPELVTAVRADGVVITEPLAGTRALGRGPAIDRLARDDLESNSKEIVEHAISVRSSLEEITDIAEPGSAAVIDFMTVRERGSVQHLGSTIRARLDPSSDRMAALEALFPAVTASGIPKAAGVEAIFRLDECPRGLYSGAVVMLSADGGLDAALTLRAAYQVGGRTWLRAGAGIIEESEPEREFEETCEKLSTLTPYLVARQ
AID504770 = growth inhibitors of E. coli YBA685 in a screen for V. cholerae RctB (chromosome II replication) inhibitors; AID 504770; actives 0.27% (n = 130,000); z-score (concentration not given with the values); E. coli YBA685 rctB-dependent plasmid, OD600 growth, 3 h; active compounds read low; in the data active = z-score below about -2, passing the limit was not always enough
Polio RdRp inh = poliovirus RNA polymerase inhibition; % elongation, % (compound at 16.7 µg/mL); actives 0.66% (n = 150,000); P03300; poliovirus polymerase elongation, fluorescence polarization; active compounds read low; AID 588519; in the data active = % elongation below about 90%
Large screens that a line does not name were inactive; ! = a repeat was not active. A selection: hits, their analogues and other compounds. The true share with any hit is near 1.5%.

CC(=O)c1ccc(NC(=O)C2=CC(c3ccc4c(c3)OCO4)=NS(=O)(=O)N2C)cc1	none (no result: Mtb MenB inh, MbtI inh, AID504770)
COc1ccc(-n2c(C)cc(=O)cc2C)cc1	none (no result: Mtb MenB inh)
N#CCOC(=O)c1nc(-c2ccccc2)n(-c2ccccc2)n1	Polio RdRp inh 83.0
O=C(Cn1cnc2c(oc3ccccc32)c1=O)Oc1ccccc1Cl	Polio RdRp inh 60
N/C(=N\OC(=O)c1ccc(Br)o1)c1ccncc1	AID504770 -2.4
Fc1cccc2c1CNC(=S)N2	MbtI inh 82
CS(=O)(=O)Nc1ccc([N+](=O)[O-])cc1OC1CCCCC1	none (no result: AID504770)
CN(C)S(=O)(=O)c1ccc(/C(O)=C2\C(=O)C(=O)N(Cc3cccnc3)C2c2cccnc2)cc1 (stereo not given)	Mtb MenB inh 34.4
CCOC(=O)c1c(-c2ccc(C)cc2)csc1NC(=O)c1cc(-c2ccc(OC)cc2)on1	none (no result: Mtb MenB inh, MbtI inh, AID504770)
CCOC(=O)c1c(NC(=O)c2cc(-c3cccc(OC)c3)on2)sc2c1CCCC2	Polio RdRp inh 77.0 (no result: Mtb MenB inh, MbtI inh, AID504770)
COCCNC(=O)c1cc(-c2cccnc2)nc2ccc(S(=O)(=O)N3CCCCCC3)cc12	none
COc1cccc(C2N(Cc3ccccc3)C(=O)C2(F)F)c1OC (stereo not given)	Polio RdRp inh 89 (no result: Mtb MenB inh)
CC1CC(NC2=NCCS2)CC(C)(C)C1 (stereo not given)	none (no result: Mtb MenB inh, MbtI inh, Polio RdRp inh)
O=C(CCCc1ccccc1)Nc1scc2c(=O)oc3ccccc3c12	Polio RdRp inh 79.0 (no result: MbtI inh)
Cc1ccc2oc(C(=O)NCC(c3ccc(Cl)cc3)N3CCOCC3)c(C)c2c1 (stereo not given)	none (no result: Mtb MenB inh, MbtI inh, AID504770)
O=C(O)c1cn(C2CC2)c2cc(N3CCN(C(=S)S)CC3)c(F)cc2c1=O	AID504770 -8.3 (no result: MbtI inh)
CN(C)CCCN1C(=O)C(=O)/C(=C(/O)c2ccc(S(=O)(=O)N(C)C)cc2)C1c1ccccc1 (stereo not given)	none
S=c1nc(C2CC2)[nH]c2ccccc12	MbtI inh 91.9
C=CCNc1nc2ccccn2c(=O)c1/C=C1\SC(=S)N(Cc2ccc3c(c2)OCO3)C1=O	none
O=C1CC(c2nnc(Cc3cccc(Cl)c3)o2)CN1c1ccccc1 (stereo not given)	none (no result: Mtb MenB inh, MbtI inh, AID504770)
CCn1cc(C(=O)O)c(=O)c2cc(F)c(N3CCN(C(=S)NC)CC3)cc21	AID504770 -7.2 (no result: MbtI inh)
FC(F)(F)c1cccc(N2CCN(C(=S)Nc3ccc4c(c3)OCO4)CC2)c1	none
Oc1cc(Cl)c(Cl)cc1O	MbtI inh 102, AID504770 -3.5
O=C(c1cc(O)ccc1O)c1coc2ccc(O)cc12	MbtI inh 99.8
CC(C#N)Sc1nnc(-c2ccco2)n1Cc1ccccc1 (stereo not given)	none
Cc1csc(Nc2ccccc2)n1	MbtI inh 72.1 (no result: Mtb MenB inh)
O=C1CC(c2n[nH]c(=S)o2)CN1c1ccc(Cl)cc1 (stereo not given)	MbtI inh 81.8
Cc1c(C(=O)Nc2ccncc2)oc2ccccc12	Mtb MenB inh 38
COc1cc(CC(=O)Nc2cc(Cl)ccc2Sc2nncn2C)cc(OC)c1OC	none
CN1CCN(C(CNC(=O)C(=O)Nc2ccc(F)cc2)c2cccnc2)CC1 (stereo not given)	none (no result: Mtb MenB inh, MbtI inh, AID504770)
O=C(Cc1nc2ccccc2[nH]1)Oc1ccccc1	Polio RdRp inh 75.0 (no result: MbtI inh)
COc1ccc2[nH]cc(CCNC(=O)Cn3cnc4ccccc4c3=O)c2c1	none
COc1ccc(-c2oc3ncn4nc(COc5ccc(Cl)cc5)nc4c3c2-c2ccc(OC)cc2)cc1	Polio RdRp inh 55.0 (no result: Mtb MenB inh, MbtI inh, AID504770)
O=C(Nc1ccc2nc(C3CC3)n(Cc3ccccc3)c(=O)c2c1)C1CC1	Mtb MenB inh 32.5
CCc1ccc(NC(=O)Cn2c(=O)oc3cc(S(=O)(=O)NCc4ccccc4)ccc32)cc1	none (no result: Mtb MenB inh, MbtI inh, AID504770)
CCCn1c(=O)[nH][nH]c1=S	MbtI inh 88
Cc1sc2c(c1C)CSC(C(=O)O)=C2	MbtI inh 97.6
COc1ccc(NC(=O)c2cc3ccc(O)cc3o/c2=N\O)cc1	Mtb MenB inh 32.1
COc1ccc2c(c1)CCc1sc(NC(=O)c3cccc(Br)c3)nc1-2	none (no result: Mtb MenB inh, MbtI inh, AID504770)
COc1ccc(NC(=O)Cn2c(=O)n(Cc3ccco3)c(=O)c3sc4ccccc4c32)c(OC)c1	none (no result: Mtb MenB inh, MbtI inh, AID504770)
COc1ccc(CCNC(=O)Cn2cnc3c(cnn3-c3ccccc3)c2=O)cc1OC	AID504770 -3.6 (no result: Mtb MenB inh, MbtI inh, Polio RdRp inh)
CC1CN(c2nnc(-c3cccs3)c3ccccc23)CC(C)O1 (stereo not given)	AID504770 -2.55
Cc1cc(N2CCN(c3ccc(F)cc3)CC2)n2nc(-c3ccc(Cl)cc3)nc2n1	none (no result: Mtb MenB inh, MbtI inh, AID504770)
COc1ccccc1OCCNc1ncnc2sccc12	none
C=CCc1cc(C)ccc1OCC(O)Cn1c(CO)nc2ccccc21 (stereo not given)	none (no result: Mtb MenB inh, MbtI inh, Polio RdRp inh)
COc1ccc(Cn2c(=O)[nH]c3cc(C(=O)N4CCN(c5cccc(Cl)c5)CC4)ccc3c2=O)cc1	none (no result: Mtb MenB inh, MbtI inh, AID504770)
CCOc1ccc(C(=O)CCc2nc3ccccc3s2)cc1	none (no result: MbtI inh)
CC(C)c1nc(=S)c2ccccc2[nH]1	none
